Test results from PubChem BioAssay (NCI).
The panel holds about 83,000 compounds, 20% with a hit somewhere; the sample as a whole holds those more often.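 Percent growth is the endpoint: 0 to 100 indicates growth inhibition (40 means 60% inhibition), 0 means no net growth, and negative values indicate cell death.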 Unmarked numbers belong to inactive results. The source made the active and inactive calls. The calls were made as follows: active = growth percent below 10; inactive = the rest.

Experiments:
Assay in all cases: NCI-60 one-dose screen, 48 h (100 = growth as untreated, 0 = no growth, -100 = all killed)
NCI-H23 lung = conditions: 10 µM
NCI-H322M lung = conditions: 10 µM
HOP-62 NSCLC = conditions: 10 µM
NCI-H460 lung = conditions: 10 µM
HOP-92 NSCLC = conditions: 10 µM
NCI-H522 lung = conditions: 10 µM
786-0 renal = conditions: 10 µM
COLO 205 colon = conditions: 10 µM
DU-145 prostate = conditions: 10 µM
K-562 leukemia = conditions: 10 µM
MALME-3M melanoma = conditions: 10 µM
MDA-MB-231 breast = conditions: 10 µM
RXF 393 renal = conditions: 10 µM
SF-268 CNS = conditions: 10 µM
SF-295 CNS = conditions: 10 µM
SF-539 CNS = conditions: 10 µM
UACC-257 melanoma = conditions: 10 µM
M14 melanoma = conditions: 10 µM unless noted
A549/ATCC NSCLC = conditions: 10 µM

Compound | growth (NCI-H23 lung) | growth (NCI-H322M lung) | growth (HOP-62 NSCLC) | growth (NCI-H460 lung) | growth (HOP-92 NSCLC) | growth (NCI-H522 lung) | growth (786-0 renal) | growth (COLO 205 colon) | growth (DU-145 prostate) | growth (K-562 leukemia) | growth (MALME-3M melanoma) | growth (MDA-MB-231 breast) | growth (RXF 393 renal) | growth (SF-268 CNS) | growth (SF-295 CNS) | growth (SF-539 CNS) | growth (UACC-257 melanoma) | growth (M14 melanoma) | growth (A549/ATCC NSCLC)
COc1ccc(N)c2c1C(=O)c1ccccc1C2=O | 99.6% | 91.1% | 111% | 98.1% | 84.1% | 88.6% | 112% | 111% | 112% | 98.9% | 88.2% | 95.5% | 95.6% | 104% | 103% | 101% | 106% | 117% | –
Nc1nc(N)c2cc(Sc3ccc4ccccc4c3)ccc2n1 | 43.1% | 48% | 65% | 16.1% | 30.3% | 31.4% | 23% | -71.6% (active) | 30.5% | -3.38% (active) | 53% | 40.2% | 52.7% | 42.1% | – | 33.2% | 32.9% | 16.4% | –
COc1ccc2c(c1)[nH]c1c(/C=C/c3ccccc3)nccc12 | 60.8% | 70.5% | 71.8% | 56.2% | – | 40.3% | 62.9% | 14.4% | 103% | 36.1% | 69.2% | 73.7% | 69.5% | 85.5% | 59.2% | 52.1% | 71.8% | 71.4% | –
O=C1c2ccccc2CCC1(Br)Br | 28.9% | 100% | 96.5% | 95% | – | -70.8% (active) | 14.8% | -68.2% (active) | 21.8% | -13.5% (active) | -45.8% (active) | -1.14% (active) | – | 59.3% | 105% | 16.9% | 63% | 5.66% (active) | –
CC[C@@]1(OC(=O)CN(C)C)C(=O)OCc2c1cc1n(c2=O)Cc2cc3c(N)cccc3nc2-1 | -26.7% (active) | -18.6% (active) | -5.79% (active) | -5.75% (active) | – | -26% (active) | 0.893% (active) | 17.5% | 4.87% (active) | 9.06% (active) | -23.9% (active) | 27.7% | -23.4% (active) | 8.15% (active) | -7.04% (active) | -30.9% (active) | -35.4% (active) | -40.1% (active) | –
O=[N+]([O-])c1cc(S(=O)(=O)Nc2ccccc2)ccc1Cl | 97% | 90.9% | 104% | 108% | 90% | 73.8% | 100% | 119% | – | 83.9% | 105% | 110% | 114% | 99.6% | 97.2% | 102% | 88% | 88.7% | –
C=C1N(C)c2ccc(Cl)cc2C1(C)C | 52% | 84.2% | 63.6% | 39.4% | 48.1% | 23.7% | 75.8% | 23.7% | 48.9% | 13.2% | 66% | 82.7% | – | 77.4% | 67.1% | 109% | 60.4% | 72.2% | –
CCC(=O)Oc1ccc(/C=N/NC(N)=S)nc1 | 26.7% | 46% | 36.4% | 52% | 68.5% | 39.4% | 23.6% | 79.5% | 28.4% | 47.3% | 59% | 63.4% | 60.5% | 25.4% | 97.4% | – | 68.1% | 9.1% (active) | –
O=Nc1ccc(Nc2ccccc2)cc1 | 89% | 98.5% | 111% | 97.8% | 26% | 66.8% | 80% | 105% | 94.9% | 13.4% | 104% | 62.5% | 86.5% | 86% | 101% | 67.7% | – | 89.7% | –
S=C1SCN(CCc2ccccc2)CN1CCc1ccccc1 | 96.5% | 86.5% | 87.6% | 108% | – | 58.6% | 117% | 99.2% | 93% | 55.8% | 87.3% | 99.3% | 91.8% | 106% | 93.4% | 115% | 71.6% | 120% | 90.8%
CN(C)c1ccc(/C=C/c2ccnc3ccccc23)cc1N | 48.8% | 85.1% | 77.2% | 77.9% | -3.62% (active) | 56.6% | 85.6% | 62.9% | 83.5% | 31.1% | 68% | 46.1% | 80.9% | 87.4% | 74.8% | 76.9% | 58.7% | 73.9% | –
O=C(CNS(=O)(=O)Cc1ccccc1)NNc1ccccc1 | 92.3% | 75% | 46.3% | 29.4% | 101% | 41% | 76.6% | 75.2% | 67.2% | 9.47% (active) | 91.3% | – | 120% | 60.1% | 26.2% | 61.4% | 84.5% | 31.1% | –
Cc1c(-c2ccccc2)[nH]c2ccccc12 | 103% | 108% | 104% | 104% | 71.8% | 86.1% | – | 115% | 107% | 110% | 106% | 95.1% | 109% | 104% | 106% | 99.3% | 112% | 143% | –
O=C1C=CC(=O)N1c1ccc(N2C(=O)C=CC2=O)cc1 | 91.3% | 92.4% | 86.8% | 103% | 123% | -11.5% (active) | 103% | 95.2% | 122% | -6.5% (active) | 85.7% | 115% | – | 112% | 109% | 87% | 113% | 98.3% | –
